Experimental data published in the OligoGym collection.

What follows are sequences tested against CYTH1 (assay: pooled miR-30 sensor sort-seq; sequence = guide strand). Settings: shRNA.
Further: reference of the scale not given here.

Which sensor-assay potency score (higher = more potent) does the source give for TCGTTCTCTATTAAGAACTGGA here?
Its sensor-assay potency score (higher = more potent) is -0.271.

TACTTCTGCTATCTCATCCTTC was tested. Which sensor-assay potency score (higher = more potent) did it give?
Its sensor-assay potency score (higher = more potent) is 0.117.

For TTGTCAGTCAGAATGAACCAGC, which sensor-assay potency score (higher = more potent) is on record?
Its sensor-assay potency score (higher = more potent) is -0.752.

TAGGAAACACTTGAGAACCAGG was tested. Which sensor-assay potency score (higher = more potent) did it give?
Its sensor-assay potency score (higher = more potent) is -0.778.

For TGCACTGACAATATCGCTGGGC, which sensor-assay potency score (higher = more potent) is on record?
The sensor-assay potency score (higher = more potent) was 0.0607.

For TATTGCACTGACAATATCGCTG, which sensor-assay potency score (higher = more potent) is on record?
Its sensor-assay potency score (higher = more potent) is -0.0444.

Each sequence was assayed against CYTH4 in the same assay as above. Settings: shRNA.

With AAGGACAACACGTAGCAGGTGT as the sequence, how does the sensor-assay potency score (higher = more potent) read?
Its sensor-assay potency score (higher = more potent) is 0.877.

How did the sensor-assay potency score (higher = more potent) turn out when TTGAGGTTGGCGAACTCGTGGC was run?
The sensor-assay potency score (higher = more potent) was -0.377.

Which sensor-assay potency score (higher = more potent) does the source give for TTTCGGTGCCACTTGATCCTCT here?
Its sensor-assay potency score (higher = more potent) is -0.308.

With TTGTCGGTCAGGATGAACCAGC as the sequence, how does the sensor-assay potency score (higher = more potent) read?
Its sensor-assay potency score (higher = more potent) is -0.768.

With TTCATGGACACAAAGCGCTCGA as the sequence, how does the sensor-assay potency score (higher = more potent) read?
The sensor-assay potency score (higher = more potent) was -0.11.

TTGAGCAGCCAACCCTCCCGGT was tested. Which sensor-assay potency score (higher = more potent) did it give?
Its sensor-assay potency score (higher = more potent) is -1.04.

How did the sensor-assay potency score (higher = more potent) turn out when TCCATGTTGAACTTCTTGCGCC was run?
Its sensor-assay potency score (higher = more potent) is -1.08.

How did the sensor-assay potency score (higher = more potent) turn out when TAGCAGGTGTCTGTGGACTGGA was run?
The sensor-assay potency score (higher = more potent) was -0.452.

For TGATCCTCTGTAACTCTTCCGT, which sensor-assay potency score (higher = more potent) is on record?
Its sensor-assay potency score (higher = more potent) is -0.462.

TGTAACTCTTCCGTCTCCCCGC was tested. Which sensor-assay potency score (higher = more potent) did it give?
The sensor-assay potency score (higher = more potent) was -0.31.

With TTGGATATAGCACCCATCCTGC as the sequence, how does the sensor-assay potency score (higher = more potent) read?
The sensor-assay potency score (higher = more potent) was -0.488.

These sequences were tested against CYorf15A in the same assay as above. Settings: shRNA.

Which sensor-assay potency score (higher = more potent) does the source give for TAAAGCTTGCTGACCAGACGGA here?
Its sensor-assay potency score (higher = more potent) is 0.11.

TACAACATGGAGTTGCTGCTTT was tested. Which sensor-assay potency score (higher = more potent) did it give?
Its sensor-assay potency score (higher = more potent) is 0.408.

TTGCTTTACAAAGTCTAGTAGG was tested. Which sensor-assay potency score (higher = more potent) did it give?
Its sensor-assay potency score (higher = more potent) is -0.465.

TATCTTTTCCATTATTTGCTTT was tested. Which sensor-assay potency score (higher = more potent) did it give?
The sensor-assay potency score (higher = more potent) was -0.915.

With TTATTTGCTTTACAAAGTCTAG as the sequence, how does the sensor-assay potency score (higher = more potent) read?
The sensor-assay potency score (higher = more potent) was -0.983.

Which sensor-assay potency score (higher = more potent) does the source give for TTGCATTGTAAAGCTTGCTGAC here?
The sensor-assay potency score (higher = more potent) was -0.311.

With AAGACTTTTTCTTTGTTCCTGT as the sequence, how does the sensor-assay potency score (higher = more potent) read?
Its sensor-assay potency score (higher = more potent) is 0.524.

For TTCTTTGTTATAAAGTCACGGC, which sensor-assay potency score (higher = more potent) is on record?
Its sensor-assay potency score (higher = more potent) is -0.192.

For TTGGAGTTGATTATTAACTAAA, which sensor-assay potency score (higher = more potent) is on record?
Its sensor-assay potency score (higher = more potent) is -1.56.

ATTTACAACATGGAGTTGCTGC was tested. Which sensor-assay potency score (higher = more potent) did it give?
The sensor-assay potency score (higher = more potent) was -0.262.

How did the sensor-assay potency score (higher = more potent) turn out when TCTGCTTTCTCTCTTAACCCAC was run?
The sensor-assay potency score (higher = more potent) was -0.243.

How did the sensor-assay potency score (higher = more potent) turn out when TTGTGCATTTACAACATGGAGT was run?
Its sensor-assay potency score (higher = more potent) is -0.696.

These sequences were tested against DAGLA in the same assay as above. Settings: shRNA.

Which sensor-assay potency score (higher = more potent) does the source give for TATATTTATAGAATAAGCTATA here?
Its sensor-assay potency score (higher = more potent) is -0.774.

Which sensor-assay potency score (higher = more potent) does the source give for TAGAAGTCCGGATCTTGTCAGC here?
Its sensor-assay potency score (higher = more potent) is -0.641.

TAGAGGTCTTGGAAGGAGCTGC was tested. Which sensor-assay potency score (higher = more potent) did it give?
Its sensor-assay potency score (higher = more potent) is 0.223.

Which sensor-assay potency score (higher = more potent) does the source give for TCTTCTTGATGTACTCAGCTGA here?
The sensor-assay potency score (higher = more potent) was 0.266.

TTCATCTGAGAGTCTGTCTTGT was tested. Which sensor-assay potency score (higher = more potent) did it give?
Its sensor-assay potency score (higher = more potent) is 0.509.

How did the sensor-assay potency score (higher = more potent) turn out when TTTTACAGCAATATTAGTTTGG was run?
Its sensor-assay potency score (higher = more potent) is 0.015.

With TTGAGGGTCGGATACTGTGGGC as the sequence, how does the sensor-assay potency score (higher = more potent) read?
Its sensor-assay potency score (higher = more potent) is -1.18.

How did the sensor-assay potency score (higher = more potent) turn out when TAGTTCTCCAGCACCTTGTTGA was run?
The sensor-assay potency score (higher = more potent) was -0.467.

For TTAGGAACGGTGCACACTCATG, which sensor-assay potency score (higher = more potent) is on record?
Its sensor-assay potency score (higher = more potent) is -1.56.

Which sensor-assay potency score (higher = more potent) does the source give for TTAAGTACAAAAAAAGTCTGGG here?
Its sensor-assay potency score (higher = more potent) is 0.278.

Which sensor-assay potency score (higher = more potent) does the source give for TAAACATGTACAGCACTGCAGG here?
The sensor-assay potency score (higher = more potent) was -1.11.
